Sfp inh: Sfp phosphopantetheinyl transferase inhibition. Q9F4F7. Biochemical Sfp PPTase activity, qHTS. Potency, µM, actives largely listed as inhibitors. 310,000 compounds, 3.5% hits. AID 1490;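 further: the enzyme is Sfp with the accession as filed and its product quenches rhodamine fluorescence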
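Fluorescence-quenching assay: 15 nM Sfp-PPTase preincubated 15 min at room temperature with compound, then 5 uM rhodamine-CoA and 12.5 uM BHQ-2-labelled YbbR peptide added. Fluorescence (ex 525/em 598 nm) read at start and after 30 min; difference gives rate.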
TrxR1 inh: inhibitors of rat thioredoxin reductase 1; O89049; Potency, µM (titrated, usually from 114 µM), actives largely listed as inhibitors; recombinant rTrxR1, NADPH fluorescence consumption, selenite substrate; 390,000 compounds, 1% hits; further: nearly all actives have a fitted effect of over 65% in size
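Rat TrxR1 (90 nM in the dispensed reagent) was pre-reduced with 400 uM NADPH for 5 min at room temperature, then incubated with compound for 15 min. After 400 uM selenite was added, NADPH fluorescence (Ex 340/Em 450 nm) was followed for 8 min.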
TrxR1 substrate: substrates of rat thioredoxin reductase 1; purified TrxR1 substrate turnover, NADPH consumption readout; 390,000 compounds, 0.01% hits; O89049; Potency, µM (highest dose often 114 µM); further: nearly all actives have a fitted effect of over 50% in size
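Rat TrxR1, dispensed at 90 nM, was prereduced with 400 uM NADPH (final) for 5 min at ~22 deg C, then incubated with compound 15 min before 400 uM selenite. A first-read NADPH fluorescence drop versus no-compound background flagged substrates.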
VDR inh: inhibitors of human vitamin D receptor; VDR-SRC2-3 peptide fluorescence polarization, 2 h; AID 504847; Potency, µM, actives largely listed as inhibitors; P11473; 400,000 compounds, 0.93% hits
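Signal is fluorescence polarization, reporting how far test compounds block the interaction of VDR with the SRC2-3 coregulator peptide after a 2 h room-temperature incubation.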
mIDH1 inhibitor: human IDH1 R132H inhibition; O75874; IDH1-R132H enzyme, NADPH consumption, diaphorase/resazurin fluorescence; Potency, µM (top dose mostly 76.6 µM), usual class: inhibitors; 390,000 compounds, 0.093% hits; AID 602179; further: nearly all actives have a fitted effect of over 65% in size
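IDH1-R132H (0.5 ug/mL dispensed) in pH 7.5 Tris buffer was preincubated 30 min with compound, then given a substrate mix of 0.016 mM NADPH and 2 mM alpha-KG for 80 min at room temperature; remaining NADPH was read by diaphorase/resazurin fluorescence.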
PLK1 PBD block: blocks phosphopeptide binding to human PLK1 polo-box domain | Plk1 PBD binding of FITC phosphopeptide, fluorescence polarization | Potency, µM, actives largely listed as inhibitors | 360,000 compounds, 2.8% hits; further: series mostly up to about 57 µM; nearly all actives have a fitted effect of over 65% in size
Target sequence (P53350 whole entry, looked up, the tested form may be a part): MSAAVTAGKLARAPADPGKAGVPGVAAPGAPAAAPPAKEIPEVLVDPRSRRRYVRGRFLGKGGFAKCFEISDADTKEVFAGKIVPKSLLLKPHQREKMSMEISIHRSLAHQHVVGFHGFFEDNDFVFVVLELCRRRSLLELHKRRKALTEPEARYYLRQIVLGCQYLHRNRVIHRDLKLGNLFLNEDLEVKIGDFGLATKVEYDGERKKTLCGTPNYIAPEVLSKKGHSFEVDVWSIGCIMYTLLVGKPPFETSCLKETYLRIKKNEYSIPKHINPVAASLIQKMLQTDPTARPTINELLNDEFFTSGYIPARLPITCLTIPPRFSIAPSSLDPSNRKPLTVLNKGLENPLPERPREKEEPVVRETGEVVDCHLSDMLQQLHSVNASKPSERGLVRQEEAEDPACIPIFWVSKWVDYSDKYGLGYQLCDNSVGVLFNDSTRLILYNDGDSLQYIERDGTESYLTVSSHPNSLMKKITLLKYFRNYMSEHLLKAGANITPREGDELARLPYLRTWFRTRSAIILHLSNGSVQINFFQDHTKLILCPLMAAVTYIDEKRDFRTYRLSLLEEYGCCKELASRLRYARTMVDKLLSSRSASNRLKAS
VDR inh confirm: inhibits human vitamin D receptor, primary hit validation; shares compounds with VDR inh; VDR-coactivator inhibition assay, qHTS confirmation; Potency, µM, hits mostly inhibitors; 840 compounds, 89% hits; AID 602199
VDR FP fluor: confirmation of human VDR-coactivator binding inhibitors, fluorescein label; 840 compounds, 48% hits; Potency, µM (titrated, usually from 57.1 µM), actives largely listed as inhibitors; VDR-coactivator binding, fluorescein fluorescence polarization; shares compounds with VDR inh; AID 602200
VDR bla reporter: VDR (human) inhibition, cell-based beta-lactamase validation | 840 compounds, 23% hits | VDR beta-lactamase reporter cells, FRET ratio; cells co-treated with VDR agonist LG190178 | shares compounds with VDR inh | Potency, µM (titrated, usually from 46.1 µM), actives largely listed as inhibitors
VDR cytotox: cytotoxic in counter-screen for VDR inhibitors; shares compounds with VDR inh; cytotoxicity counter-screen, cell viability, qHTS; Potency, µM (doses to about 48.3 µM), most hits filed as cytotoxic; 840 compounds, 18% hits; AID 602204; further: nearly all actives have a fitted effect of over 75% in size
Of the large screens only hits and unclear results are named; the others gave an inactive call (follow-up assays come after a bar, where shown). Rows were chosen to be rich in hits. Some 5.2% of all compounds tested hit in one or more screens of this group. The call rests on the fitted dose curve; in most records, active means well fitted curve in the direction sought with a large enough effect; inconclusive means small, poorly fitted or top-dose-only effect, or another doubt; inactive means no such curve, though single readings can be large; an effect the other way counts as inactive or inconclusive.

Nc1ncnc2c1ncn2[C@@H]1O[C@H](C(=O)NS(=O)(=O)c2ccccc2[N+](=O)[O-])[C@@H](O)[C@H]1O	none (no result: Sfp inh, TrxR1 inh, TrxR1 substrate, VDR inh, mIDH1 inhibitor)
CCN(CC)CCNC(=O)c1cc2c(-c3ccc(Cl)cc3)nn(C)c2s1	none
CC(C)Oc1ccc(-c2nc(-c3cccnc3)no2)cc1	none (no result: Sfp inh, VDR inh, mIDH1 inhibitor, PLK1 PBD block)
COc1cccc(Cn2c(=O)c(-c3cccs3)nc3cnc(OC)nc32)c1	none (no result: TrxR1 inh, TrxR1 substrate, mIDH1 inhibitor, PLK1 PBD block)
COc1ccc(CNc2nc3ccccc3n2CCN2CCCCC2)c(OC)c1	Sfp inh inconclusive
Cc1cccc(C(=O)NC(=S)NC(C)c2ccccc2)c1 (stereo not drawn)	TrxR1 inh inconclusive (no result: Sfp inh)
CCN(CC)c1ccc(/C=C/c2ccnc3ccccc23)cc1	none (no result: Sfp inh, VDR inh, mIDH1 inhibitor, PLK1 PBD block)
CNC(=O)c1nnsc1S(=O)c1ccc(Cl)cc1 (stereo not drawn)	Sfp inh 13µM, TrxR1 inh 0.35µM, VDR inh 5.6µM, PLK1 PBD block 0.95µM | VDR inh confirm 3.8 | VDR FP fluor 4.5µM | VDR bla reporter 16µM | VDR cytotox inconclusive
Oc1ccc(-c2csc(-c3cccnc3)n2)cc1O	Sfp inh inconclusive
CC1(C(=O)NS(=O)(=O)c2ccccc2Cl)CCN1C(=O)Cc1cc(F)ccc1F (stereo not drawn)	none (no result: Sfp inh, TrxR1 inh, TrxR1 substrate, VDR inh, mIDH1 inhibitor)
C=CCn1c(COc2ccc(F)cc2)nnc1SCC(=O)NC(=O)NCc1ccco1	none
S=C(NNc1ccnc2cc(Cl)ccc12)Nc1ccccc1Cl	Sfp inh inconclusive, TrxR1 inh inconclusive, VDR inh inconclusive, PLK1 PBD block 15µM | VDR inh confirm 13 | VDR FP fluor 10µM | VDR bla reporter inconclusive | VDR cytotox inconclusive
O=C(NCCCCCNC(=O)c1ccccn1)c1ccccn1	none
Cc1ccc(C(=O)/C=C/c2cc(Br)cc(Br)c2O)o1	Sfp inh inconclusive, TrxR1 inh inconclusive, VDR inh 8.9µM, PLK1 PBD block 27µM | VDR inh confirm 3.8 | VDR FP fluor inconclusive | VDR bla reporter inconclusive | VDR cytotox inactive
CCCNC(=O)c1nnsc1S(=O)c1ccc(Cl)cc1 (stereo not drawn)	Sfp inh 20µM, TrxR1 inh 0.56µM, VDR inh inconclusive, PLK1 PBD block 0.75µM | VDR inh confirm 0.89 | VDR FP fluor 1µM | VDR bla reporter 13µM | VDR cytotox 21µM
CC1=NN(c2ccccc2)C(=O)/C1=C/C=C/c1ccccc1	VDR inh inconclusive, PLK1 PBD block inconclusive
CCN(CC)S(=O)(=O)c1cc(NC(=O)c2ccc3c(c2)NC(=O)C(C)S3)ccc1C (stereo not drawn)	VDR inh 79µM, PLK1 PBD block 8.4µM (no result: Sfp inh) | VDR inh confirm 21 | VDR FP fluor inconclusive | VDR bla reporter inconclusive | VDR cytotox inconclusive
CC(=O)Nc1nnc([N+](=O)[O-])s1	none (no result: Sfp inh, TrxR1 inh, TrxR1 substrate, VDR inh)
O=C(/C=C/c1c(F)cccc1Cl)c1ccc(F)cc1	Sfp inh inconclusive, TrxR1 inh inconclusive, VDR inh 45µM, PLK1 PBD block inconclusive | VDR inh confirm 11 | VDR FP fluor 8.9µM | VDR bla reporter inactive | VDR cytotox inactive
CC(C(=O)NC1CC1)c1ncc(C(F)(F)F)cc1Cl (stereo not drawn)	none
